Pf growth 48h: P. falciparum growth inhibition at 48 hours (one generation); 5.9% of 310,000 active; Potency, µM (highest dose often 28.7 µM), without a hit: top-dose activity change, negative = inhibition, hits mostly inhibitors; P. falciparum luciferase growth in erythrocytes, 48 h; note: potency is the fitted concentration of half-maximal effect; % is set by controls: 0 for no effect and ±100 for the full control effect
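Firefly luciferase activity from engineered P. falciparum reports growth; inhibitors lower the luminescent signal. Cultures contained 2% hematocrit erythrocytes at 0.1% final parasitemia.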
LmPK inhibitor: LmPK (Leishmania mexicana) enzyme inhibition; Q27686; purified LmPK, Kinase-Glo ATP luminescence, 1 h; 0.37% of 290,000 active; Potency, µM (doses to about 57.5 µM), for inactives: at the highest dose activity change, negative = inhibition, most hits filed as inhibitors; note: potency is the fitted concentration of half-maximal effect; % is set by controls: 0 for no effect and ±100 for the full control effect
Target sequence (Q27686 whole entry, looked up): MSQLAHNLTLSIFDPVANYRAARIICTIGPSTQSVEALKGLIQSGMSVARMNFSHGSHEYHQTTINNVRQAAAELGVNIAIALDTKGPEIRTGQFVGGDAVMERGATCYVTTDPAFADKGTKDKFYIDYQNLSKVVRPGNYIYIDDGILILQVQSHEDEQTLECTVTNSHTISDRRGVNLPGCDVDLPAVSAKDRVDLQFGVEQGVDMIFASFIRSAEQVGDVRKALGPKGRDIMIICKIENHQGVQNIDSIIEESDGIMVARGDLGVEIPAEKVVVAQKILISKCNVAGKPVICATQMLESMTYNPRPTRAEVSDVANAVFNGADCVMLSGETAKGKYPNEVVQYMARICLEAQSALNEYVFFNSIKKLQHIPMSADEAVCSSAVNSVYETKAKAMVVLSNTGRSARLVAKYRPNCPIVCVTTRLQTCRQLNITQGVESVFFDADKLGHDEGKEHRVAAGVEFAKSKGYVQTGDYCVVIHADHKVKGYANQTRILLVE
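Pyruvate kinase activity monitored as ATP production (luciferase luminescence). Conditions: 0.1 nM enzyme, 0.5 mM PEP, 0.1 mM ADP, 1 h, RT; normalized against uninhibited and no-enzyme wells.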
Pf growth 96h: inhibits malaria parasite growth, 96 h | P. falciparum luciferase reporter growth, 96 h | Potency, µM (titrated, usually from 28.7 µM), for the others: top-dose activity change, negative = inhibition, hits mostly inhibitors | 6.9% of 320,000 active | AID 504834; note: potency is the fitted concentration of half-maximal effect; % is set by controls: 0 for no effect and ±100 for the full control effect
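P. falciparum expressing integrated firefly luciferase grown in erythrocytes (2% hematocrit, 0.05% parasitemia final) with compounds for 96 hours at 37 C, 5% CO2. Growth inhibition read as loss of luminescence after adding luciferase detection reagent.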
Cycloheximide cs: counter-screen for Shiga toxin inhibitors: cycloheximide protein synthesis inhibition. cell reporter, cycloheximide protein synthesis inhibition counterscreen. max response, %. 12% of 300,000 active; in the data active = max response mostly above about 13%, no sharp cut-off; inactive = mostly below about 14%; note: read at 38.3 µM for the half of the compounds with a filed dose; 0% is about no effect
Shiga inhibitor: Shiga toxin inhibition; 9.2% of 290,000 active; AID 2315; inhibition, % at 38.7 µM; Vero cells, Shiga toxin protein synthesis inhibition reporter; in the data active = inhibition mostly above about 28%, no sharp cut-off; inactive = mostly below about 43%; note: 0% is about no effect
* hit, by the source's call; i = inactive; ? = inconclusive; nt = no result given; + = active, no number; [ ] = another dose, or the depositor's remark. Compounds with a hit are over-represented: about 22% of the library has one in this group of screens. Unless noted, calls come from the whole dose curve; as a rule, active = well fitted inhibition curve with a large enough effect; inconclusive = small, poorly fitted or top-dose-only effect, or another doubt; inactive = no such curve, though single readings can be large or run the other way.

SMILES	Pf growth 48h	LmPK inhibitor	Pf growth 96h	Cycloheximide cs	Shiga inhibitor
Cc1cc(OCC(F)(F)C(F)(F)C(F)(F)C(F)(F)C(F)(F)C(F)F)nc(N)n1	35%	2%	-2%	-1	-12
Cc1ccc(CN2CC(C(=O)Nc3cc(C)ccn3)CC2=O)cc1 (configuration not stated)	86%	nt	137%	nt	nt
CC(C)Cn1c(/C=N/Nc2nc3ccccc3[nH]2)nc2ccccc21	3.7µM*	0%	0.47µM*	7	12
CCNc1oc(COc2ccccc2F)nc1C#N	54%	0%	nt	26*	107*
NC(=O)[C@@H]1CCCN1Cc1c(C(=O)N2CCc3ccccc3C2)nc2ccc(Cl)cn12	35%	-7%	?	-3	-8
O=C(N/N=C/c1ccccn1)c1ccc(N/N=C/c2ccccn2)cc1	?	-5%	?	29*	63*
Cc1ccc(C(=O)Nn2cnnc2)cc1Cl	51%	-4%	54%	-1	-5
O=C1c2cccc3cccc(c23)C(=O)N1CCN1CCN(C(=S)Nc2ccc(Cl)cc2)CC1	28%	1%	238%	-1	-6
COc1cccc(CNCCc2cccc(F)c2)c1OC	-17%	2%	4.1µM*	-2	nt
CCCCc1nc2cc(C(=O)N(C)CCc3cn[nH]c3)ccc2o1	17%	-2%	?	51*	61*
CN1C(=O)C(C)(C)N(C(=O)c2cccc([N+](=O)[O-])c2)c2ccccc21	110%	-1%	?	0	-9
CCOC(=O)C(C)NC(=O)CCc1nnc2ccc(N3CCC(C)CC3)nn12 (configuration not stated)	2%[0.00184 µM]	4%	?	-3	-15
COc1ccc(/C=C/C(=O)NC2CCCCCCC2)cc1S(=O)(=O)N1CCOCC1	?	2%	5.9µM*	37*	70*
Oc1ccccc1CNc1cnc2ccccc2c1	140%	3%	22%	31*	32*
CCc1ccc(C(=O)NNC(=O)C2CC(=O)N(c3ccc4c(c3)OCCO4)C2)cc1 (configuration not stated)	-30%	nt	-57%	nt	nt
Cc1ccc2oc(C(=O)N(C)CCC(O)c3ccccc3)c(C)c2c1 (configuration not stated)	0%	-2%	?	13	22*
CCOc1c(Cl)cc(C(=O)Nc2ccccc2-c2ccccc2)cc1Cl	-11%	1%	-17%	-4	-1
COc1cc(OC)nc(NC(=O)NS(=O)(=O)c2ccccc2Cl)n1	25%	-11%	54%	-1	-6
CN1c2ccc([N+](=O)[O-])cc2CC2(C(=O)NC(=O)N(c3ccc(Br)cc3)C2=O)C1c1ccccc1 (configuration not stated)	1.7µM*	-1%	?	0	-3
CN1CCN(C(=O)CCc2nc3ccccc3n2-c2ccccc2)CC1	17%	0%	34%	-3	-7
COc1cccc(CNC(=O)Cc2ccc(NC(=O)C3=C(C)OCCS3)cc2)c1	54%	-16%	?	29*	41*
O=C(O)CCCC(=O)OCCCCc1cccs1	18%	-1%	5.2µM*	-7	-17
Cc1ccc(NC(=O)COC(=O)C2CCN(c3ccc(C(F)(F)F)cn3)CC2)cc1	-17%	nt	-18%	nt	nt
O=C(NCCCN1CCC(Cc2ccccc2)CC1)C1CCN(S(=O)(=O)N2CCC3(CC2)OCCO3)CC1	?	3%	-4%	35*	128
Cc1ccc(NC2=NC3(CCCCC3)N=C(N)N2)c(C)c1	?	-3%	8.3µM*	-3	-12
SMILES	Pf growth 48h	LmPK inhibitor	Pf growth 96h	Cycloheximide cs	Shiga inhibitor
COCCN1CCN(C(=O)c2cc(COc3ccc(F)cc3F)on2)CC1	15%	-2%	?	1	10
Cc1ccc(NS(=O)(=O)c2cc3c4c(c2)CC(=O)N4CCC3)cc1C	10µM*	6%	-15%	-3	-5
Cc1ccc(NC(=O)CCN2CCN(C/C=C/c3ccccc3)CC2)cc1	?	3%	nt	2	-10
CCCOc1cc(NCc2ccccc2)c2ncn(C(C)C)c2c1	8.3µM*	nt	2.6µM*	nt	nt
Cc1ccc(S(=O)(=O)N(C)C)cc1NS(=O)(=O)c1ccc(Cl)s1	-15%	1%	15%	2	13
CCN(c1cccc(C)c1)S(=O)(=O)c1cn(CC(=O)OC)c2ccc([N+](=O)[O-])cc12	7%	1%	?	18	5
N#C/C(=N\Nc1ccc(F)cc1)C(=N)N1CCCCCC1	i	-1%	-14%	27*	58*
CCN(CC)c1ccc(NC(=O)c2ccc3c(c2)c(C)c(C)n3C)cc1	?	-5%	?	8	10
CCOC(=O)C1C(=O)CC(C)(O)C(C(=O)OCC)C1c1ccc(OCC)cc1 (configuration not stated)	-11%	5%	37%	0	-7
